Shown are actives, neighbours in structure and some others; about 12% of the full set was active somewhere.
HP1b binding inh: HP1-beta chromodomain-methylated histone interaction inhibition | AlphaScreen HP1-beta / biotin-H3K9me3 peptide binding | actives 0.56% (n = 390,000) | Potency, µM (titrated, usually from 114 µM), inactives show at the top dose activity change, negative = inhibition, hits mostly inhibitors | AID 540317; note: nearly all actives have a fitted effect of over 70% in size
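HP1-beta protein (50 nM final) preincubated 30 min at room temperature with biotinylated H3(1-18)K9me3 peptide (50 nM) in PBS pH 7.4, 0.01% Tween-20, then compound added for 30 min. AlphaScreen streptavidin donor/nickel chelate acceptor beads (10 ug/mL final), 30 min dark, luminescence read.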
Sfp PPTase inh: Sfp phosphopantetheinyl transferase inhibition; Q9F4F7; Biochemical Sfp PPTase activity, qHTS; Potency, µM, inactives show largest response in the series, negative = inhibition, actives largely listed as inhibitors; actives 3.5% (n = 310,000); AID 1490;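 note: the enzyme is Sfp with the accession as filed and its product quenches rhodamine fluorescence; 0% = enzyme reaction without inhibitor and -100% = no enzyme wells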
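Step 1, compound plus 15 nM Sfp-PPTase, 15 min, room temperature. Step 2, add rhodamine-CoA (5 uM) and BHQ-2-YbbR (12.5 uM). Step 3, read 525/598 nm fluorescence at 0 and 30 min.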
BAZ2B inh: blocks human BAZ2B; AlphaScreen BAZ2B-H3K14Ac peptide displacement; Q9UIF8; actives 4.4% (n = 360,000); Potency, µM (doses to about 114 µM), for the others: at the highest dose activity change, negative = inhibition, hits mostly inhibitors; note: % is set by controls: 0 for no effect and ±100 for the full control effect; nearly all actives have a fitted effect of over 60% in size
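In this displacement format the biotinylated H3(5-23) peptide acetylated at Lys14 serves as ligand at 50 nM, with BAZ2B at 50 nM in PBS pH 7.4 containing 0.01% Tween-20. Donor and acceptor beads are 10 ug/mL final.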
G9a inh: inhibitors of human histone lysine methyltransferase G9a; G9a H3K9 monomethylation, AlphaScreen, 2 h; Potency, µM (series often up to 102 µM), for the others: top-dose activity, negative = inhibition, usual class: inhibitors; actives 8.8% (n = 350,000); AID 504332; Q96KQ7; note: % is set by controls: 0 for no effect and ±100 for the full control effect; nearly all actives have a fitted effect of over 75% in size
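Quantitative HTS format: methyltransferase activity on a biotin-tagged H3K9 peptide is measured by AlphaScreen, using a rabbit anti-monomethyl-H3K9 antibody with streptavidin donor and anti-IgG acceptor beads. Final levels are 20 nM enzyme, 500 nM peptide, 20 uM SAM; 2 h RT.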
JMJD2A Tudor: inhibitors of human JMJD2A Tudor domain | Potency, µM (doses to about 114 µM), for the others: top-dose activity change, negative = inhibition, hits mostly inhibitors | actives 4.4% (n = 390,000) | AlphaScreen JMJD2A-Tudor / H3K4me3 peptide binding | O75164; note: % is set by controls: 0 for no effect and ±100 for the full control effect; nearly all actives have a fitted effect of over 50% in size
PLK1 PBD block: inhibitors of human PLK1 polo-box domain binding; Potency, µM, for the others: max response, negative = inhibition, most hits filed as inhibitors; AID 720504; P53350; actives 2.8% (n = 360,000); Plk1 PBD binding of FITC phosphopeptide, fluorescence polarization; note: series mostly up to about 57 µM; % is set by controls: 0 for no effect and ±100 for the full control effect; nearly all actives have a fitted effect of over 65% in size
* marks the source's active call; other numbers are inactive results; ? = inconclusive; · = no result shown; [ ] = dose if it differs, or a comment. Calls come from the whole dose curve; as a rule, active = well fitted curve in the direction sought with a large enough effect; inconclusive = small, poorly fitted or top-dose-only effect, or another doubt; inactive = no such curve, though single readings can be large; an effect the other way counts as inactive or inconclusive. Potency is the fitted concentration of half-maximal effect.

SMILES	HP1b binding inh	Sfp PPTase inh	BAZ2B inh	G9a inh	JMJD2A Tudor	PLK1 PBD block
COc1ccccc1NC(=O)c1cc(S(=O)(=O)N2CCOCC2)ccc1Cl	33.0%	13.9%	-4.2%	4.0%[59 µM]	6.3%	5.8%
O=C(NCc1n[nH]c(=S)n1-c1ccc(Br)cc1)c1ccc(S(=O)(=O)N2CCCCC2)cc1	-15.1%	-12.4%	-19.1%	7.94µM*	-33.1%	-15.1%
CCOC(=O)N/N=C/c1ccc(Oc2ccccc2)cc1	53.7%	-5.1%	-15.5%	-42.1%	2.7%	1.5%
O=C(OCCn1c(=S)sc2ccccc21)c1ccccc1	68.4%	·	·	·	11.8%	-4.2%
Cc1ccc(-c2onc(C)c2C)cc1S(=O)(=O)NC1CCCCC1	28.9%	·	2.5%	5.8%[59 µM]	4.2%	·
COC(=O)Cc1cc(=O)n(-c2nc3ccccc3[nH]2)[nH]1	26.5%	22.0%	7.94µM*	5.6%[59 µM]	17.8µM*	-11.3%
COc1ccccc1-c1nc(SCc2ccccn2)n[nH]1	16.6%	8.9%	10.2%	50.1µM*	-13.7%	-17.5%
C#CCOCCOCCOCCNc1nc(N2CCN(C(=O)[C@H](CCCCN)n3cc([C@@H](N)CO)nn3)CC2)nc(N2CCN(C(=O)[C@H](Cc3ccc(O)cc3)n3cc([C@@H](N)CC(C)C)nn3)CC2)n1	26.0%	6.0%	31.6µM*	?	56.2µM*	-3.0%
COc1ccc([N+](=O)[O-])cc1NC(=S)NC(C)=O	20.6%	14.3%	-8.9%	29.3%[12.7 µM]	?	26.7µM*
Nc1ccc(Cn2ccc3c4c(N)nc(N)nc4ccc32)cc1	79.4µM*	·	·	·	44.7µM*	2.1%
NCCC[C@@H](CC(=O)N[C@@H]1CCCC[C@H]1C(=O)N[C@H](CC(=O)N[C@@H](CCC(=O)O)CC(=O)O)Cc1ccccc1)NC(=O)C[C@H](Cc1ccccc1)NC(=O)[C@@H]1CNCC[C@H]1N	·	-24.5%	·	·	·	·
COc1ccc(C(=O)CSc2ccc(-c3ccccc3)nn2)cc1	38.4%	-1.5%	9.7%	-42.0%	2.1%	-7.7%
CC[C@H](C)[C@H](NC(=O)[C@H](N)Cc1ccc(O)cc1)C(=O)N[C@@H](CC(N)=O)C(=O)N[C@@H](CC(C)C)C(=O)N[C@H](C(=O)N[C@@H](C(=O)N[C@@H](CCCN=C(N)N)C(=O)N[C@@H](CCC(N)=O)C(=O)N[C@@H](CCCN=C(N)N)C(=O)N[C@H](Cc1ccc(O)cc1)C(N)=O)[C@@H](C)O)[C@@H](C)CC	·	-1.9%	·	·	·	·
CC(=O)Nc1ccc(Nc2nc3ccccc3nc2NS(=O)(=O)c2ccc(Cl)c([N+](=O)[O-])c2)cc1	-23.1%	·	·	·	?	?
COC(=O)c1ccc(N=Nc2c(C)[nH]n(-c3ccccc3)c2=O)cc1	?	-5.2%	?	8.91µM*	?	-11.8%
COc1cccc(-c2nnc(-c3ccc(C)o3)o2)c1	29.6%	56.2µM*	-4.2%	12.6µM*	-16.2%	-3.4%
Cc1ccc(NC(=S)NC(=O)C2CCCC2)cc1C	53.8%	-6.5%	-7.7%	35.5µM*	6.2%	-18.4%
COc1ccc(C(=O)NC(=S)N2CCC(C)CC2)cc1Br	50.6%	10.2%	?	7.6%	?	-3.5%
Cc1ccc(-n2c(=O)c3c(cnn3C)n(CC(=O)Nc3cc(C)ccc3C)c2=O)cc1	41.7%	·	-1.1%	0.6%[59 µM]	-2.0%	·
S=C(c1ccc(-c2ccccc2Cl)o1)N1CCCCC1	?	39.8µM*	?	?	?	-25.8%
CCOc1ccc(CC(=N)C2=C(O)CC(C)(C)CC2=O)cc1OCC	33.7%	4.0%	6.5%	12.6%[59 µM]	9.4%	-1.4%
CCCCCCCCCCCC(=O)OCC(O)C1OCC(O)C1O (stereo unspecified)	·	11.3%	·	-0.2%[12.7 µM]	·	·
COc1ccc(S(=O)(=O)N2CCN(C3CCCC(C)C3)CC2)cc1 (stereo unspecified)	44.7µM*	-25.9%	17.8µM*	7.08µM*	1.26µM*	-7.2%
Cc1ccc(S(=O)(=O)Nc2nc(-c3ccccc3)cs2)cc1	-15.4%	17.5%	?	?	-32.9%	?

Source: PubChem BioAssay (National Center for Advancing Translational Sciences (NCATS))
